# ClpP mod = qHTS Assay for Activators of ClpP; 340,000 compounds, 1.9% hits; AID 651965, 2013; Potency, µM (series often up to 57.5 µM), inactives show top-dose activity change, negative = active; purified B. subtilis ClpP, FRET peptide cleavage, 20 min; active = well fitted falling curve with a large enough effect; inconclusive = small, poorly fitted or top-dose-only effect; inactive = no such curve, though single readings can be large or run the other way; also: potency is read from the fitted curve at half-maximal effect; the source files actives as falling curves though it sought activators and does not explain the sign; nearly all actives have a fitted effect of over 65% in size
# Target sequence (P80244 whole entry, looked up): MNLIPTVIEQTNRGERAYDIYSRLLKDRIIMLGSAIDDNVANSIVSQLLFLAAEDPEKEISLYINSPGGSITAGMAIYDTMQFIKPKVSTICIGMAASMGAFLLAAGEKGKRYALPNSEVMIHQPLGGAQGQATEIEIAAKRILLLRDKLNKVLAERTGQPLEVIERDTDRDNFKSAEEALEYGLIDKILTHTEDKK
#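 Purified B. subtilis ClpP, 10 microg/mL final in Tris/HCl pH8 with KCl, BSA, glycerol and Tween-20, cleaved an Abz/nitrotyrosine-quenched decapeptide. Fluorescence (ex 320, em 430) was read at 0 and 20 min at room temperature. Delta was normalized to 5.8 microM ADEP and DMSO/no-enzyme controls.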
# D3 ag = agonists of human D3 dopamine receptor | P35462 | D3R DiscoveRx beta-arrestin cells, luminescence, 90 min | max activation, % | 410,000 compounds, 0.58% hits | AID 652048; in the data active = max activation above about 30%; also: 0% is about no effect
# Target sequence (P35462 whole entry, looked up): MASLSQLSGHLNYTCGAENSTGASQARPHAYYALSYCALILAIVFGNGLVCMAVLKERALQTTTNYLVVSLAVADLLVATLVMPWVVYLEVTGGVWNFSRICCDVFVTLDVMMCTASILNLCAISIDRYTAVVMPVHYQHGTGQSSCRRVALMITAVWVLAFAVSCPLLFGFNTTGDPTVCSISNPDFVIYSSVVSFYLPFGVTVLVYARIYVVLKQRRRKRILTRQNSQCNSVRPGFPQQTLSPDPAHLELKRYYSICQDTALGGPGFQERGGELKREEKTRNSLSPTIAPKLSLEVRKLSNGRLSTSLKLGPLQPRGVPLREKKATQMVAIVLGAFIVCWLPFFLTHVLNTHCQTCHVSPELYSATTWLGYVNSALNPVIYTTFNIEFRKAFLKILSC
#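 Cells at 1500/well, incubated overnight, then treated with pinned compounds (dopamine as control) for 90 min at 37 degrees C. DiscoveRx reagent added for 30 - 60 minutes at room temperature; luminescence read.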
# D3 antag = antagonists of human D3 dopamine receptor; D3R cells, DiscoveRx beta-arrestin luminescence, antagonist mode; active compounds read low; max response, negative = inhibition, %; 360,000 compounds, 2.5% hits; P35462; AID 652054; in the data active = max response below about -50%; inconclusive = no clear call, values can overlap the other calls; also: % is scaled to controls: 0 for no effect and ±100 for the full control effect
#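 Cells plated overnight at 1500 cells/well, then exposed to library compounds with dopamine controls for 90 minutes at 37 degrees C. DiscoveRx reagent added for 30–60 minutes at room temperature; luminescence read, quantitative HTS format.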
# IL1B secr inh = inhibitors of inflammasome signaling (IL-1 beta secretion); THP-1 LPS/ATP IL-1B secretion, AlphaLISA, 16 h; active compounds read low; activity change, % at 57.5 µM; 360,000 compounds, 4.7% hits; AID 743279; in the data active = activity change below about -50%; inconclusive = mostly about -30% to -49%; also: % is scaled to controls: 0 for no effect and ±100 for the full control effect
#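 Secreted IL-1B measured by AlphaLISA bead assay after 16 h compound exposure of THP-1 cells; compounds (final up to 57.5 uM) added 1 h before LPS (250 ng/mL) and ATP (1.25 mM) stimulation; lower signal means less secretion.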
# TDP1 cell noCPT = qHTS for Inhibitors of human tyrosyl-DNA phosphodiesterase 1 (TDP1): qHTS in cells in absence of CPT. DT40 Tdp1-/- hTDP1 cells, no CPT, ATP luminescence, 48 h. Potency, µM (series often up to 46.2 µM), for inactives: at the highest dose activity change, negative = growth inhibition, most hits filed as inhibitors. 420,000 compounds, 15% hits. AID 686978, 2013; also: potency is read from the fitted curve at half-maximal effect; % is scaled to controls: 0 for no effect and ±100 for the full control effect; nearly all actives have a fitted effect of over 55% in size
#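 DT40 Tdp1-/-;hTDP1 cells, no CPT (DMSO vehicle only), 400 cells/well; compounds pin-transferred; ≥48 hr, 37 °C; CellTiter-Glo 30 min RT dark, luminescence read.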
# TDP1 cell CPT = DT40-hTDP1 cell growth loss with CPT | AID 686979 | 420,000 compounds, 12% hits | chicken DT40 Tdp1-/-;hTDP1 cells + 20 nM CPT, ATP luminescence, 48 h | Potency, µM (doses to about 46.2 µM), for the others: at the top dose activity change, negative = growth inhibition, hits mostly inhibitors; also: potency is read from the fitted curve at half-maximal effect; % is scaled to controls: 0 for no effect and ±100 for the full control effect; nearly all actives have a fitted effect of over 55% in size
#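 Chicken DT40 Tdp1-/- cells stably complemented with human TDP1 were seeded at 400 cells/well in medium containing 20 nM camptothecin, exposed to pin-transferred compounds, and grown at 37 °C for at least 48 hr. Viability was read as ATP luminescence.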
# * = called active by the depositor; ? = inconclusive; · = not tested or not shown; [ ] = another dose, or the depositor's remark. In the library only some 21% were active in any assay of this set; here they are far more common. Unless noted, calls follow the shape of the dose curve; as a rule, active = well fitted inhibition curve with a large enough effect; inconclusive = small, poorly fitted or top-dose-only effect; inactive = flat fitted curve, though single readings scatter.
SMILES,ClpP mod,D3 ag,D3 antag,IL1B secr inh,TDP1 cell noCPT,TDP1 cell CPT
CCOC(=O)[C@H]1[C@H]2COc3cc(OC)ccc3[C@@H]2N2C(=O)c3cc(F)ccc3NC(=O)[C@@]12C,0%,6,9,8,?,?
Cc1ccc(S(=O)(=O)N(C)C)cc1NC(=S)NC(C)CCCC(C)C (centres undefined),-3%,-13,?,-73*,?,26µM*
Cc1ccc(C(=O)NNC(=O)c2ccoc2C)s1,·,-3,13,2,-11%,?
CCN(CC)C(=O)CSc1nc(O)c(Cc2ccccc2)c(=O)n1-c1ccc(C)cc1,0%,1,-16,22,13µM*,?
CCOc1cccc(C(=O)Nc2ccc3oc(-c4ccncc4)nc3c2)c1,4%,11,·,·,?,?
Cc1ccc(C2=Nc3ccccc3N=C(c3ccc([N+](=O)[O-])cc3)C2)c(O)c1,?,1,8,11,?,-18%
O=[N+]([O-])c1cc2c(cc1CN1CCN(c3ccccc3F)CC1)OCO2,-2%,-26,-52*,-5,8%,-1%
COCC#Cc1ccc2c(c1)O[C@@H](CN(C)S(=O)(=O)c1cccc(F)c1)[C@@H](C)CN([C@H](C)CO)S2(=O)=O,-1%,-10,0,-1,18µM*,?
Cc1ccc(NC(=O)C2CC(=O)N(c3ccc(OC(C)C)cc3)C2)cc1 (centres undefined),1%,-3,·,·,-17%,?
COc1cc(/C=N/NC(=O)COc2c(C)cc([N+](=O)[O-])cc2C)ccc1OC(=O)c1ccccc1,0%,4,28,62,21µM*,13µM*
Cc1ccc(C)c(NC(=O)Cn2c(SCC(=O)NCc3ccccc3)nc3ccccc32)c1,2%,-12,·,·,-19%,?
Cc1ccc(S(=O)(=O)N(CCC(=O)NCc2ccccc2F)c2ccccc2)cc1,1%,-3,5,-21,?,?
CC(C)CC#Cc1ccc2c(c1)O[C@H](CN(C)C(=O)Cc1ccncc1)[C@H](C)CN([C@H](C)CO)S2(=O)=O,-6%,-7,-16,-28,26µM*,?
O=C(NCc1ccc(F)cc1)C(c1ccc(Cl)cc1)N(C(=O)c1csnn1)C1CC1 (centres undefined),·,7,6,-6,?,?
C=CCNC(=O)CSc1n[nH]c(-c2cc(Cl)ccc2OC)n1,·,-16,-2,-26,-19%,30%
COc1ccc(-c2onc(C)c2C)cc1S(=O)(=O)NCC1CCN(Cc2cc(C)ccc2C)CC1,-9%,-25,·,·,16µM*,?
CCOc1ccc(CCNC(=O)c2cnc3sc(N4CCCCC4)nn3c2=O)cc1,-9%,5,·,·,-25%,?
COc1cccc(NC(=O)CN(Cc2ccccc2)S(=O)(=O)c2ccc3nc(C)sc3c2)c1,0%,-8,·,·,26µM*,?
CC(C)Cc1nc(SCc2cccnc2)c2c(=O)n(C)c(=O)n(C)c2n1,·,4,10,-16,?,18µM*
CC1=C(C(=O)N2CCCCCC2)CC(CC(=O)NCCN2CCOCC2)C(=O)N1CCCN1CCCC1=O (centres undefined),-1%,·,·,·,1%,-2%
Cc1ccn2c(c1)nc(=O)c1cc(S(=O)(=O)N3CCCCC3)c(Cl)cc12,-12%,6,·,·,·,·
COc1ccc(OC)c(CN2CCN(Cc3cc(=O)oc4cc(O)ccc34)CC2)c1,·,-23,-23,27,?,-18%
COc1ccccc1OC(C)C(=O)NCC1(N2CCOCC2)CCCCC1 (centres undefined),-2%,-14,·,·,18µM*,23µM*
CC(C)(C)c1cc(OS(C)(=O)=O)ccc1O,·,0,-6,13,?,7%
Cc1c(-c2ccc(Cl)cc2)c(=O)oc2c(CN3CCN(C)CC3)c(O)ccc12,4%,-17,·,·,23µM*,?
SMILES,ClpP mod,D3 ag,D3 antag,IL1B secr inh,TDP1 cell noCPT,TDP1 cell CPT
COCCN1CCN(Cc2cn(C)nc2-c2ccc(Oc3ccccc3)cc2)CC1,-1%,-15,-9,?,1%,?
Cc1cc(NC(=O)CCCN2C(=O)/C(=C/c3ccccc3Cl)SC2=S)no1,-3%,-8,-22,0,?,?
CO[C@@H]1CN(C)C(=O)c2ccc(NC(C)=O)cc2OC[C@@H](C)N(C(=O)NC2CCCCC2)C[C@H]1C,-1%,6,10,29,6%,-5%
CCC(C(=O)OCC(=O)N(C)c1c(N)n(Cc2ccccc2)c(=O)[nH]c1=O)c1ccccc1 (centres undefined),·,-1,9,14,-19%,8%
COc1ccccc1Nc1nn2c(=O)c3ccc(C(=O)Nc4ccc(F)cc4)cc3nc2s1,-3%,-10,·,·,5.8µM*,2.6µM*
CN(C)S(=O)(=O)c1cccc(C(=O)OCC(=O)Nc2sccc2C(N)=O)c1,-3%,3,5,-17,21µM*,15µM*
CC/C(C)=N\Nc1nc(-c2cc3cc(OC)ccc3oc2=O)cs1,·,-1,15,-6,18µM*,?
CC(C)N1CCc2c(sc(NC(=O)C3CCCCC3)c2C(N)=O)C1,-3%,-5,0,-55*,?,?
CCn1nc(C)c2c(-c3ccccc3)cc(=O)n(C(C)C(=O)NCCc3ccc(OC)c(OC)c3)c21 (centres undefined),-10%,-5,·,·,?,?
COc1ccc(-c2cc(C(=O)Nc3cccnc3)c3ccccc3n2)cc1OC,-3%,10,32,12,23µM*,23µM*
CCC(NC(=O)c1ccncc1)c1ccccc1 (centres undefined),·,-9,-16,40,?,-3%
CCCCCC(=O)Nc1cccc(-c2nc3ncccc3o2)c1,?,2,20,-99*,-18%,2%
CCCNC(=S)N1CCN(c2nc(-c3ccc(C)cc3)cs2)CC1,2%,9,16,-21,?,?
COc1ccccc1NC(=O)c1cc(-c2cc(OC)c(OC)c(OC)c2)nc2ccccc12,·,21,105,-3,7.3µM*,9.2µM*
Cc1cccc(NC(=O)c2nc[nH]c2C(=O)NCCN(CCNC(=O)c2[nH]cnc2C(=O)Nc2cccc(C)c2)CCNC(=O)c2[nH]cnc2C(=O)Nc2cccc(C)c2)c1,?,15,1,-23,5.8µM*,6.5µM*
Cc1nn(C(C)(C)C)c(OC(=O)c2ccco2)c1Sc1ccccc1,-3%,0,-24,-6,?,-8%
Cc1cn2c(=O)c(S(=O)(=O)Nc3ccc(N4CCOCC4)cc3)c(C)nc2s1,0%,-17,·,·,?,?
C=C1C=C(C)n2ncc(C(=O)Nc3ccc(NC(C)=O)c(Cl)c3)c2N1,0%,·,·,·,?,?
Cn1nc(C(=O)N2CCN(c3ccc(Cl)cc3)CC2)c2c1-c1ccccc1S(=O)(=O)C2,-8%,1,14,-58*,?,16µM*
CCOC(=O)C1(Cc2cccc(F)c2)CCN(Cc2cn(CC)nc2C)CC1,·,-5,-1,-20,?,1%

# Screening results (PubChem BioAssay)
